Rows were chosen to be rich in hits. Some 0.93% of all compounds tested hit in one or more screens of this group.
CDC25B CDK2 inh – human CDC25B-CDK2/CyclinA binding inhibition. P30305+P24941. HTRF CDC25B-CDK2/CyclinA binding, anti-His/anti-Flag; stronger effect = higher value. z-score (no concentration beside the values). actives 0.72% (n = 94,000). AID 1259370; in the data active = z-score above about 3.2
HIV TAR-Tat – HIV-1 TAR-Tat binding disruption | actives 0.6% (n = 100,000) | z-score (test concentration not listed) | AID 1259389 | HIV-1 TAR RNA, Tat peptide displacement FRET; stronger effect = higher value; active = z-score of 3 or more in at least 2 runs
* marks the source's active call; other numbers are inactive results; / = not tested or not shown.

SMILES	CDC25B CDK2 inh	HIV TAR-Tat
O=C(NCc1ccc2ncccc2c1)NC1CCCCC1	/	-1.09
O=C(Nc1nnc(SCc2cc(=O)n3ccsc3n2)s1)c1ccco1	/	0.01
COc1ccc(S(=O)(=O)N2CCN(c3cc(N4CCCCC4)nc(C)n3)CC2)cc1C	-2.1	0.48
Cc1c(C(=O)O)sc2ncnc(NC3CCCCC3)c12	/	5.98*
CCc1nc(SCC(=O)c2ccc(OC)c(Br)c2)n[nH]1	-2.28	1
O=C(Cc1ccc(NC(=O)N2CCSc3ncccc32)cc1)Nc1ccc(Br)cc1	16.1*	0.53
Cn1c(=O)c2c(c3ccccc31)OC(=O)CC2c1ccco1 (configuration not stated)	-0.48	14.2*
Cc1ccsc1CCNC(=O)CCc1c(C)nc2nc[nH]n2c1=O	-2.87	0.13
CC(C)c1ccc(S(=O)(=O)Nc2ccc3c(c2)oc(=O)n3C)cc1	/	0.69
Cn1cc(S(=O)(=O)c2ccccc2)c(=O)c2cc(F)ccc21	-1.56	21.2*
COc1ccc(Nc2cc(C)nc3nc(-c4ccco4)nn23)cc1	-0.99	2.07
O=C(O[C@@H]1Cc2c(O)cc(O)cc2O[C@@H]1c1cc(O)c(O)c(O)c1-c1c([C@H]2Oc3cc(O)cc(O)c3C[C@H]2O)cc(O)c(O)c1O)c1cc(O)c(O)c(O)c1	/	4.67*
Cc1ccc(S(=O)(=O)NCCc2csc3nc(-c4ccc(Cl)cc4)nn23)cc1C	/	0.57
O=c1cc(COc2ccc(Cl)cc2)nc2sc(-c3ccco3)nn12	-0.91	35.7*
CCOc1ccc(C2CC(=O)N3CN(C)CSC3=C2C#N)cc1OC (configuration not stated)	3.64*	-0.1
N/C(CS(=O)(=O)c1ccc(Cl)cc1)=N\O	-1.57	/
CC12OC(C(Br)C1Br)C1C(=O)OC(=O)C12 (configuration not stated)	6.07*	/
CC(=O)Nc1ccc2nc(NC(=O)CS(=O)(=O)c3ccc(Cl)cc3)sc2c1	/	1.56
Cc1ccc2c(c1)N(C)/C(=C/c1sc3ccccc3[n+]1CCO)S2	-1.87	4.27*
O=C(Nc1nnc(-c2ccccc2F)s1)C(=O)c1c[nH]c2ccccc12	-2.13	1.59
CCC(=O)Nc1ccc2c(c1)nc1n2CCN(C(C)C)C1	0.82	-8.83
Cc1nc(N2CCCC(C(=O)NC3CC3)C2)c2c(C)noc2n1 (configuration not stated)	/	10.9*
CCCCSc1nnc2c(n1)OC(c1cc(Br)c(Br)o1)Nc1ccccc1-2 (configuration not stated)	-1.48	/
CN(C)c1ccc(C(=O)NCCCCCC(=O)NO)cc1	/	10.2*
Cn1c(SCc2ccc(F)cc2)nc(=O)c2c1NC(=O)CC2c1cccc(O)c1 (configuration not stated)	-1.23	-0.43
SMILES	CDC25B CDK2 inh	HIV TAR-Tat
Cc1nc2c(=O)n(-c3cc(C(F)(F)F)ccc3Cl)nc(C)c2s1	2.77	/
CC(=O)Oc1cc(OC(C)=O)c2c(c1)O[C@H](c1ccc(OC(C)=O)c(OC(C)=O)c1)[C@@H](OC(C)=O)C2	/	0.8
COc1cc2ncc(S(=O)(=O)c3ccc(C)cc3)c(N3CCCC3)c2cc1OC	9.58*	-0.63
CCc1nnc(NC(=O)C(=O)c2cc(C)n(-c3ccc(F)cc3)c2C)s1	-2.82	2.32
Brc1ccc(CNc2n[nH]c(-c3ccco3)n2)cc1	-2.66	1.84
COc1ccc(C2/C(=C(\O)c3ccc(F)cc3)C(=O)C(=O)N2CCN(C)C)cc1 (configuration not stated)	-1.69	-0.48
COc1cc(-c2coc3cc(OC)c(OC)c(OC)c3c2=O)cc(OC)c1OC	/	3.17
O=C1COc2cc(S(=O)(=O)N3CCN(C(=O)c4ccco4)CC3)c(Cl)cc2N1	/	-0.44
CC(Sc1nnc(-c2ccncc2)o1)C(=O)Nc1ccc2c(c1)OCCO2 (configuration not stated)	10.6*	1.27
N#CC1=C(N)Oc2n[nH]c(-c3ccc4c(c3)OCO4)c2C1c1cccnc1 (configuration not stated)	-2.3	/
COCCNc1cc(N2CCCCC2)c2noc3c2c1C(=O)c1ccccc1-3	1.71	8.06*
CCCNc1nc(NCCC)c2cnn(C)c2n1	/	1.05
CN(C(=O)CSc1nc(-c2ccccc2)nc2cc(=O)[nH]n12)c1ccccc1	/	1.6
Cn1ncc2c(Nc3ccc4c(c3)OCO4)ncnc21	/	-0.87
Cc1ccc(OCc2ccc(-c3nc(C#N)c(NC4CCCCC4)o3)o2)cc1	-0.07	0.03
COc1ccc(Br)cc1CNc1cc(C)cc(C)c1	-2.07	0.4
Nc1ncccc1NC(=O)CCC(=O)O	14.4*	0.11
COc1ccc(OC)c(NC(=O)Cn2nnc3sc4c(c3c2=O)CCC(C(C)(C)C)C4)c1 (configuration not stated)	-2.81	1.81
COc1ccccc1NC(=O)N1c2ccccc2NC2=C(C(=O)CCC2)C1c1cccs1 (configuration not stated)	/	2.65
CC(=O)NCCNC(=O)CCc1nc2sc3c(c2c(=O)[nH]1)CCCCC3	/	5.98*
CCOc1ccc(C2CC(=O)N3CN(c4ccc(OCC)cc4)CSC3=C2C#N)cc1 (configuration not stated)	2.14	0.45
CCOC(=O)N1CCc2c(sc3c2C(=O)NC(c2ccccc2)N3)C1 (configuration not stated)	0.33	-0.19
N#Cc1c(NC(=O)COCc2cc(-c3cccs3)on2)sc2c1CCCC2	/	0.47
Cc1ccccc1Cn1c(CN2CCOCC2)nc2ccccc21	0.49	1.31
Clc1cc(Br)ccc1N=Cc1cccnc1	-1.99	/
SMILES	CDC25B CDK2 inh	HIV TAR-Tat
c1ccc2c(c1)CCN(c1ncnc3c1nc1n3CCCCC1)C2	/	-0.35
O=c1[nH]c2ccc(NCc3ccc4c(c3)OCO4)cc2[nH]1	0.69	-1.88
O=c1c(O[C@@H]2O[C@H](CO)[C@@H](O)[C@H](O)[C@H]2O)c(-c2ccc(O)c(O)c2)oc2cc(O)cc(O)c12	/	28.1*
Cc1ccc(/C(O)=C2/C(=O)C(=O)N(CC3CCCO3)C23C(=O)N(C)c2ccccc23)cc1F (configuration not stated)	0.18	16.2*
CCSc1nc2c(c(=O)[nH]1)C(c1cccc(O)c1)CC(=O)N2 (configuration not stated)	-1.39	0.62
COc1ccc(C(=O)CSc2n[nH]c(-c3ccco3)n2)cc1C	-3.23	-1.88
O=C(Nc1ccccc1)Nc1ccccc1N1CCOCC1	-1.83	/
O=C(NC1CC1)c1cc2ccccc2oc1=O	-1.76	/
COc1ccc(-c2coc3cc(O)ccc3c2=O)c(OC)c1O	/	0.53
O=C1CCCC2=C1C(c1cccc(Cl)c1)n1nc(SCc3ccccc3)nc1N2 (configuration not stated)	-0.82	/
COc1ccc2c(c1)Cc1sc(NC(=O)c3ccc(OC)c(Br)c3)nc1-2	19.4*	0.6
CCN(CC)S(=O)(=O)c1ccc2c(c1)OCCCO2	/	2.15
COc1ccc(C2CC(=O)N3CN(CCc4ccccc4)CSC3=C2C#N)cc1OC (configuration not stated)	-1.4	0.76
O=C(Nc1cc(-c2cccc(Cl)c2)no1)c1cc(-c2cccnc2)nc2ccccc12	/	-0.46
CC1CSc2ccc(S(=O)(=O)N3CCN(c4ccccn4)CC3)cc2NC1=O (configuration not stated)	/	0.17
Cc1cc(C(=O)C(=O)Nc2nnc(-c3ccco3)s2)c(C)n1-c1ccccc1Cl	-1.15	33.1*
CCSc1ncc(Cl)c(C(=O)Oc2ccc(Br)cc2)n1	-1.06	2.26
O=C(O)Cn1ncc2c1-c1ccoc1CC2	11.3*	0.9

From PubChem
